Compound activity deposited in PubChem BioAssay by The Scripps Research Institute Molecular Screening Center.
hcDAF12 agonist: activators of H. contortus DAF-12 nuclear receptor; HEK293 hcDAF-12 lit1-tk-luc reporter, luminescence; 0% DMSO, 100% Δ7-dafachronic acid; activation, % at 6.8 µM; actives 1.4% (n = 370,000); AID 652067;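 active = activation above the mean of all tested compounds plus 3 SD, cut at about 5.5% in these data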;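 note: 100% = response to 3 µM Δ7-dafachronic acid high control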
DAX1 inh-1: inhibitors of human orphan nuclear receptor DAX1 (NR0B1) | P51843 | HEK293 Gal4-DAX1 luciferase reporter, luminescence | inhibition, % at 6.75 µM | actives 0.99% (n = 340,000) | AID 504766;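 active = inhibition above the mean over all tested compounds plus 3 SD, cut at about 4.2% in these data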;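 note: 0% = DAX1-transfected cells with DMSO and 100% = empty-vector control cells with DMSO; inhibition shows as a rise in luminescence from relieved DAX1 repression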
DAX1 inh-2: inhibitors of DAX1 repression of SF-1 activated StAR promoter; HEK293T StAR-luciferase reporter, SF-1/DAX-1 repression relief; inhibition, % at 6.8 µM; actives 1.1% (n = 370,000); AID 652010;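 active = inhibition above the mean over all tested compounds plus 3 SD, cut at about 3.6% in these data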;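 note: 0% = DAX-1 cells with DMSO and 100% = cells lacking DAX-1 with DMSO; higher inhibition means more luminescence from relief of DAX-1 repression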
hgDAF-12 ag: agonists of H. glycines DAF-12 nuclear receptor | HEK293 GAL4-hgDAF12 UAS-luciferase reporter, agonist luminescence; normalized to butyrate control | activation, % at 6.8 µM | actives 1.8% (n = 370,000);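 active = activation above a cutoff set at the mean of all screened compounds plus 3 SD, cut at about 10% in these data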;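 note: 0% = DMSO wells and 100% = sodium butyrate wells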
AHR activator: human AHR activation; actives 2.5% (n = 320,000); P35869; activation, % at 5 µM; AHR-responsive luciferase reporter cells, luminescence; in the data active = activation above about 47%;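 note: 0% = vehicle wells and 100% = reference agonist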
ssDAF12 agonist: S. stercoralis DAF-12 activation, primary screen; HEK293 ssDAF-12/GRIP1 lit1-tk-luc reporter, luminescence; % of 3 µM dafachronic acid response; actives 1% (n = 370,000); AID 652126; activation, % at 6.8 µM;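 active = activation above the mean over all tested compounds plus 3 SD, cut at about 0.9% in these data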;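 note: 0% = DMSO-only wells and 100% = 3 µM delta7-dafachronic acid wells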
* = called active by the depositor; x = no result shown. An excerpt weighted towards active compounds, which were near 5.7% of everything screened.

SMILES | hcDAF12 agonist | DAX1 inh-1 | DAX1 inh-2 | hgDAF-12 ag | AHR activator | ssDAF12 agonist
C/C(=N\Nc1ccc(Cl)cc1)c1ccncc1 | 1.6 | 0.7 | -0.1 | 1.8 | 68.1* | -0.7
O=C(CSc1nc2ccccc2c(=O)n1NC(=O)c1ccccc1)c1ccc(Cl)cc1 | 3.2 | 3.2 | 2.8 | 12.2* | -1.5 | 0.4
CCOC(=O)c1c(C)[nH]c(N=Nc2ccc(OC)cc2)c1C | 0.8 | 3.6 | 2.5 | 9.3 | -7.6 | -1.1
NC(=O)c1sc(=S)n(-c2ccc(Br)cc2)c1N | 6.5* | 1.2 | -0.6 | 0.8 | 36.8 | 0.3
CC(C)(C)NC(=O)CN(CC1CCCO1)C(=O)CNS(=O)(=O)c1ccc(F)cc1 (configuration not stated) | -0.1 | 0.3 | 0.2 | -1.2 | 0.1 | -1.4
O=C(/C=C/c1ccccc1)Nc1ccc(N2CCCCC2)cc1 | 0.7 | 0.3 | 1.7 | 12.6* | 0.4 | -0.1
N#Cc1c(N)nc2c(c1-c1cccs1)CCCC2 | -2.3 | -0.6 | 0.2 | -0.8 | 18.5 | -0.8
CC(C)(C)CN1CCN(Cc2cc3ccccc3[nH]2)CC1CCO (configuration not stated) | 6.3* | -0.2 | -0.1 | 2.1 | 22.6 | -0.1
CCn1c(SCC(=O)Nc2ccccc2C)nc2nc3c(cc2c1=O)COC(C)(C)C3 | -0.4 | 5.5* | -1.2 | -0.6 | 1.5 | -0.6
CCCCCCNC(=O)c1ncn[nH]1 | -0.4 | 5.0* | 0.0 | 0.2 | 2.3 | -1.1
CCC(C)Sc1cc(C(F)(F)F)c(C(=O)Nc2ccc(Cl)cc2)cn1 (configuration not stated) | 0.6 | 1.7 | -0.4 | 0.0 | 58.5* | -1.3
COc1cc(/C=N/n2cnnc2)ccc1OS(=O)(=O)c1ccccc1[N+](=O)[O-] | -0.6 | 1.3 | -0.5 | 1.9 | 1.8 | -1.5
C=C1C(=O)OC2C=C(CO)C3OC3C3OC3(C)CC(OC(=O)/C(=C/C)COC(C)=O)C12 (configuration not stated) | -1.1 | -5.2 | -4.6 | -10.7 | x | -0.9
CCc1ccc(/C=C\C(=O)N2CCCC2)cc1 | 0.5 | 1.4 | 0.3 | 3.5 | -6.8 | -1.6
O=C1CCCN1CCCNCC(O)c1ccccc1 (configuration not stated) | -0.4 | -0.1 | 0.2 | -0.8 | -0.8 | -1.5
COc1ccc(/C=N/Nc2ncnc3c2[nH]c2ccc(C)cc23)c(OC)c1OC | 0.6 | x | 0.1 | 3.2 | 62.7* | -1.2
O=C(Cn1c(=O)cnc2ccccc21)Nc1cccc(S(=O)(=O)N2CCOCC2)c1 | -0.2 | 0.1 | -2.4 | 2.0 | 7.6 | -0.9
Cc1ccc(S(=O)(=O)N2CCN(C(=O)c3cc4c(s3)CCC(C)C4)CC2)cc1 (configuration not stated) | -0.1 | -0.8 | 0.5 | -0.3 | x | -0.2
COc1ccc([N+](=O)[O-])cc1NC(=O)CSc1nccc(C)n1 | 2.4 | -0.8 | 0.2 | 1.2 | 68.7* | 0.0
COC(=O)[C@]12C[C@H](CC(=O)NCc3cccc4ccccc34)C(=O)N(Cc3ccc4c(c3)OCO4)C1=C[C@H](C(C)(C)C)O[C@@H]2C | 0.7 | x | -0.1 | 0.2 | x | -0.6
CCOC(=O)c1cc2c(s1)-c1ccccc1CC2 | 6.4* | 2.5 | 2.0 | 4.8 | 23.8 | 0.8
Nc1nonc1-n1nnc(C(=O)N/N=C/c2cccc(F)c2)c1CN1CCCCCC1 | -0.8 | 4.7* | -0.1 | 1.1 | 0.9 | -1.6
CC1CN(CCN2CC(C)N(C=O)CC2C)C(C)CN1C=O (configuration not stated) | 1.4 | -0.7 | 1.0 | -0.6 | x | -1.2
CCCCOc1ccc(-n2nc(C)cc2C)nn1 | 2.3 | 4.7* | 2.0 | 3.0 | 5.0 | -0.7
CCN(CC)C(=S)SCC(=O)Nc1ncc2c(n1)CCCC2=O | -0.2 | 2.6 | 0.1 | 0.3 | 0.4 | -0.4
COc1ccc(CCn2c(C)cc(C(=O)COC(=O)c3ccc(O)cc3O)c2C)cc1 | -1.8 | -0.1 | -4.5 | -1.1 | x | -1.4
Nc1ccc(-c2nnn(Cc3ccccc3)n2)cc1 | 1.2 | 0.3 | 0.1 | 2.3 | x | -0.1
O=C(N/N=C\c1cccc(OC(=O)c2ccco2)c1)c1ccc2c(c1)OCO2 | 2.1 | -0.2 | 2.9 | 12.2* | 2.9 | 0.1
Cc1cccc(C)c1NC(=O)CNC(=O)CCC(=O)N1CCOCC1 | 0.7 | -0.7 | 3.7* | 1.5 | 0.4 | -1.3
CCOC(=O)Nc1ccc2c(c1)N(C(=O)CCN1CCN3CCCC3C1)c1ccccc1CC2 (configuration not stated) | 0.2 | -1.5 | 0.6 | 1.4 | 6.8 | -0.9
